According to PubChem BioAssay:
Values joined by “and” are separate entries in the source; they are usually repeats but may differ in a detail not shown here. Identical values can stand only once.

Key:
[1] = test system: Botulinum neurotoxin type F light chain protease (Clostridium botulinum); experiment: Clostridium botulinum type F light chain protease inhibitors, microsphere substrate cleavage, validation (AID 588459); conditions: multiplex microsphere protease substrate cleavage assay, flow cytometry; at 10 µM; active compounds read high
[2] = molecular target: Botulinum neurotoxin type A (Clostridium botulinum) (UniProt P0DPI0); experiment: BoNT/A light chain protease inhibitors, biochemical, multiplex microsphere flow cytometry, validation set (AID 588460); conditions: at 10 µM, active compounds read high
[3] = molecular target: Lethal factor (Bacillus anthracis) (UniProt P15917); experiment: Bacillus anthracis lethal factor inhibition, microsphere flow cytometry protease assay, validation at 10 µM (AID 588461); conditions: multiplex microsphere protease cleavage assay, active compounds read high

Measured: inhibition

CCN1CCN(C(=S)c2ccc(OC)cc2)CC1
inactive: [1] 2.2% | [2] -0.9% | [3] 11.9%

CCN(CC)Cc1c[nH]c2c(C(=O)OC)cccc12
inactive: [1] -0.7% | [2] 0.3% | [3] 6.7%

O=C(COc1cc(O)c2c(=O)c3ccccc3oc2c1)OCc1ccccc1
inactive: [1] 1.4% | [2] 0.2% | [3] 1.6%

O=Cc1ccccc1Oc1ccccc1
inactive: [1] 0.2% | [2] -2.2% | [3] -0.3%

CCNCCC(CCC(C)C)c1ccc2c(c1)OCO2 (stereo unspecified)
inactive: [1] -3.1% | [2] -1.3% | [3] -0.1%

COc1ccc(CCNC(=O)CC(c2ccccc2)c2cccc(C)c2O)cc1OC (stereo unspecified)
inactive: [1] -0.9% | [2] -0.9% | [3] 0.1%

C[C@H]([C@@H](N)C(=O)N[C@@H](C(=O)O)[C@@H]1O[C@H](n2ccc(=O)[nH]c2=O)[C@@H](O)[C@H]1O)[C@@H](O)c1ccc(O)cn1
inactive: [1] 0.3% | [2] -1% | [3] -3.6%

NC(=O)N1c2ccccc2CC(=O)c2ccccc21
inactive: [1] -1.1% | [2] 0.3% | [3] 0.4%

CCC[C@@H]1C[C@@H](C(=O)N[C@H]([C@@H](C)O)[C@H]2O[C@H](SC)[C@H](O)[C@@H](O)C2O)N(C)C1 (stereo partly specified)
inactive: [1] 3.2% | [2] -1.6% | [3] 0.6%

O=C(NCCN1CCCCC1)c1c(O)c2ccccc2[nH]c1=O
inactive: [1] 3.5% | [2] 0.4% | [3] -3.9%

COCCOC(=O)C1=C(N)OC2=C(C(=O)CCC2)C1c1cccnc1 (stereo unspecified)
inactive: [1] -3.2% | [2] 0% | [3] -0.9%

CC(C)(C)OC(=O)NCCC(=O)Oc1ccc2ccc(=O)oc2c1
inactive: [1] -1.5% | [2] -0.8% | [3] 0.5%

CN=C1c2cc3cc(OC)ccc3n2CCN1C
inactive: [1] -1.5% | [2] -0.6% | [3] -0.1%

COc1cc2cc(C(=O)O)n(C)c2c(OC)c1OC
inactive: [1] 1.3% | [2] -0.4% | [3] 1.2%

C[n+]1ccccc1/C=N/O
inactive: [1] 2.2% and 2.6% | [2] 0.3% and 1.2% | [3] -1.8% and -6.4%

CC1(c2ccccc2)CC(C)(C)N2C(=O)C(=O)c3cccc1c32 (stereo unspecified)
inactive: [1] 0.5% | [2] 1.2% | [3] -0.4%

CN(C)CCOc1ccc(Cl)cc1C(C)(C)C
inactive: [1] -7.7% | [2] -2.2% | [3] -7.1%

COc1ccccc1C(=O)Oc1ccc2c(c1)O/C(=C\c1ccncc1)C2=O
inactive: [1] -0.7% | [2] 0.7% | [3] -8.2%

CNCCCN1c2ccccc2CCc2ccccc21
inactive: [1] -0.9% | [2] -0.6% | [3] 3.8%

O=C(CCCC(=O)OCC1CCCO1)OCC1CCCO1 (stereo unspecified)
inactive: [1] 1.9% | [2] -0.9% | [3] -1.6%

CC(C)C12CN3CC(C(C)C)(CN(C1)C3c1ccccc1O)C2=O (stereo unspecified)
inactive: [1] 4.7% | [2] 1.2% | [3] -5.3%

Nc1ccc2cn[nH]c2c1
inactive: [1] -8.4% | [2] -2.9% | [3] -16.3%

O=C(O)c1ccccc1O
inactive: [1] 0.4% | [2] -0.5% | [3] 2.3%

CCCC1O[C@@H]2C[C@H]3[C@@H]4CCC5=CC(=O)C=C[C@]5(C)[C@H]4[C@@H](O)C[C@]3(C)[C@]2(C(=O)CO)O1 (stereo partly specified)
inactive: [1] 6.3% | [2] 3.4% | [3] 3.4%

O=c1[nH]cc(F)c(=O)[nH]1
inactive: [1] 0.6% | [2] -1.2% | [3] -1.9%

COc1ccc(CC(=O)Nc2cccc(C(=O)Nc3ccccc3C(=O)O)c2)cc1OC
inactive: [1] -5.3% | [2] -3.3% | [3] 1.8%

COC(=O)c1ccccc1NC(=O)c1ccc(COc2ccc3c(c2)CCC3)cc1
inactive: [1] 2.7% | [2] -0.5% | [3] 2%

O=C(O)CCCNc1ccc(S(=O)(=O)Nc2ccccc2C(=O)O)cc1C(=O)O
inactive: [1] 1.6% | [2] 1.7% | [3] 10%

COc1cccc2c(O)cc(=O)n(C)c12
inactive: [1] -7.7% | [2] -0.5% | [3] -8.1%

Cc1cc(C(=O)Nc2ccccc2C(=O)N2CCCCC2)ccc1[N+](=O)[O-]
inactive: [1] 2.8% | [2] 2.4% | [3] -0.1%

COc1cc(CNCCc2c[nH]c3ccccc23)cc(Cl)c1OCC(N)=O
inactive: [1] -3.4% | [2] 0% | [3] -5.2%

O=C(NCc1ccc2c(c1)OCO2)c1ccc2c(c1)OCCO2
inactive: [1] 2% | [2] 0.7% | [3] -0.5%

COc1ccc(C2C(C(=O)c3ccco3)=C(O)C(=O)N2CC2CCCO2)cc1 (stereo unspecified)
inactive: [1] 1.3% | [2] 0.2% | [3] -4.2%

CCOC(=O)C1=C(C)NC(C)=C(C(=O)OC)C1c1cccc([N+](=O)[O-])c1 (stereo unspecified)
inactive: [1] -1.6% | [2] 0.4% | [3] -10%

CC(=O)O[C@H]1C(=O)[C@@]2(C)[C@H]([C@H](OC(=O)c3ccccc3)[C@]3(O)C[C@H](OC(=O)[C@H](O)C(NC(=O)c4ccccc4)c4ccccc4)C(C)=C1C3(C)C)[C@]1(OC(C)=O)CO[C@@H]1C[C@@H]2O (stereo partly specified)
inactive: [1] 1.1% | [2] -0.8% | [3] 4.6%

O=C(O)c1ccccc1C(=O)OCCCCOC(=O)c1ccccc1C(=O)O
inactive: [1] 5.9% | [2] -0.6% | [3] 3.5%

COc1cc(C)nc(-n2nc(C)cc2OC)n1
inactive: [1] 0.2% | [2] -1.5% | [3] -4.9%

OC12CCCCC1C(c1ccc3c(c1)OCO3)N(Cc1cccc(F)c1)CC2 (stereo unspecified)
inactive: [1] -0.1% | [2] -1.3% | [3] -2.8%

CC(C)C(=O)Nc1c(O)c2ccccc2[nH]c1=O
inactive: [1] 3.5% | [2] -0.8% | [3] 1.1%

CC1(C)CC(O)(CNCc2ccc3c(c2)OCO3)CCO1 (stereo unspecified)
inactive: [1] -3.2% | [2] -0.9% | [3] 1.2%

Cc1cccc(NC(=O)c2cc3ccccc3o2)c1
inactive: [1] 1.3% | [2] -0.4% | [3] -2.2%

COc1cc([C@@H]2c3cc4c(cc3[C@H](O)[C@H]3COC(=O)[C@H]23)OCO4)cc(OC)c1OC
inactive: [1] 1.4% | [2] 0% | [3] -2.8%

C[C@]12C[C@H](O)[C@H]3[C@@H](CCC4=CC(=O)CC[C@@]43C)[C@@H]1CC[C@@H]2C(=O)CO
inactive: [1] 0.1% | [2] -0.6% | [3] -9.2%

O=C(O)CCCCCCCC(=O)O
inactive: [1] 1.1% | [2] -0.8% | [3] -1.4%

CC(=O)Nc1ccccc1O
inactive: [1] 1.5% | [2] -1.1% | [3] -1.7%

CC1(CC(=O)Nc2ccccc2)NC(=S)N(c2ccccc2)N1 (stereo unspecified)
inactive: [1] 3% | [2] 0% | [3] 5.1%

Cc1ccc(/C=N/Nc2nc(C(C)(C)C)cs2)o1
inactive: [1] -1% | [2] -0.3% | [3] -6.6%

COc1ccc(C2CNC(=O)C2)cc1OC1CCCC1 (stereo unspecified)
inactive: [1] 7.8% | [2] -0.3% | [3] 1%

CN1CCCN(C(c2ccccc2)c2ccc(Cl)cc2)CC1 (stereo unspecified)
inactive: [1] 3.2% | [2] -1.8% | [3] -8.8%

O=C(Nc1ncc2c(n1)CC(c1ccco1)CC2=O)c1ccco1 (stereo unspecified)
inactive: [1] -2.6% | [2] -3.2% | [3] -10.4%

Fc1ccc(-n2cc(CNCCc3ccccn3)c(-c3ccccc3Cl)n2)cc1
inactive: [1] -1.9% | [2] 1.1% | [3] 6.5%

CCOc1ccc(OCCSc2nc3ccccc3[nH]2)cc1
inactive: [1] -6.7% | [2] -1.3% | [3] -1.8%

COc1ccc2nc(C)cc(Nc3ccccc3O)c2c1
inactive: [1] 1% | [2] 1% | [3] -1.4%

NS(=O)(=O)c1cc2c(cc1Cl)NC(C(Cl)Cl)NS2(=O)=O (stereo unspecified)
inactive: [1] -0.3% | [2] 0.1% | [3] -3%

CCN(CC)CCN1C(=O)C(=O)/C(=C(/O)c2c(C)[nH]c(C(=O)OC)c2C)C1c1cccnc1 (stereo unspecified)
inactive: [1] -1.7% | [2] -0.9% | [3] -4.4%

O=C(O)c1ccc(-c2ccc(O)c(F)c2)cc1
inactive: [1] -6.5% | [2] -1.7% | [3] 0.4%

C[C@@H]1C[C@H]2[C@@H]3C[C@H](F)C4=CC(=O)C=C[C@]4(C)[C@@]3(F)[C@@H](O)C[C@]2(C)[C@@]1(O)C(=O)CO
inactive: [1] 0.3% | [2] 0.4% | [3] 0.5%

O=C(CCCN1CC=C(n2c(=O)[nH]c3ccccc32)CC1)c1ccc(F)cc1
inactive: [1] -1.3% | [2] -1% | [3] -5.4%

C#CCOc1ccc2c(C)cc(=O)oc2c1
inactive: [1] -2.9% | [2] -2.2% | [3] 4.6%

CC(C)CN1CCN(Cc2ccc3ncccc3c2)CC1CCO (stereo unspecified)
inactive: [1] -0.3% | [2] 0.8% | [3] 0.5%

CCOC(=O)C(NC(C)=O)C(O)c1ccc([N+](=O)[O-])cc1 (stereo unspecified)
inactive: [1] 7.5% | [2] 2.6% | [3] -2.3%

O=C(c1ccco1)N1CCCN(Cc2nc(-c3ccc4c(c3)OCO4)no2)CC1
inactive: [1] 1% | [2] 0% | [3] 3.6%
